# SW480 rerep: induces DNA re-replication in SW480 colon adenocarcinoma cells | SW480 DNA re-replication, Hoechst DNA content imaging, 48 h | Potency, µM (top dose mostly 46.1 µM), without a hit: at the top dose re-replication activation, most hits filed as activators | actives 1.8% (n = 340,000); also: potency is read from the fitted curve at half-maximal effect; % of control where 0% means no effect; nearly all actives have a fitted effect of over 55% in size
#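 Per well, 250 cells were exposed to pinned compound for 48 hr. Nuclear DNA was visualised with Hoechst (40 min, 37 C) and total object intensity recorded by fluorescence scanning.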
# uPA generation: inhibitors of cell surface uPA generation; cell surface uPA generation assay, qHTS; Potency, µM (series often up to 38.3 µM), inactives show top-dose activity change, negative = inhibition, most hits filed as inhibitors; actives 0.31% (n = 330,000); active = well fitted inhibition curve with a large enough effect; inconclusive = small, poorly fitted or top-dose-only effect; inactive = no such curve, though single readings can be large or run the other way; tested in mouse RAW 264.7 cells; also: potency is read from the fitted curve at half-maximal effect; % is scaled to controls: 0 for no effect and ±100 for the full control effect; nearly all actives have a fitted effect of over 55% in size
# MCF10A rereplic: inducers of DNA re-replication in MCF 10A breast cells | MCF 10A DNA re-replication, Hoechst nuclear intensity, 48 h | actives 2.9% (n = 350,000) | AID 624296 | Potency, µM (top dose mostly 46.1 µM), for the others: top-dose activity, positive = re-replication, hits mostly activators; also: potency is read from the fitted curve at half-maximal effect; % of control where 0% means no effect; nearly all actives have a fitted effect of over 50% in size
# Giardia kill: kills Giardia lamblia | AID 540267 | actives 0.15% (n = 340,000) | activity change, % at 7.66 µM, hits read low | Giardia lamblia trophozoite viability; in the data active = activity change below about -80%; inconclusive = between about -30% and that limit;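 also: parasites exposed to compound for two days anaerobically before the ATP read; % is scaled to controls: 0 for no effect and ±100 for the full control effect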
#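 Media and compound were dispensed first, then trophozoites at 100 cells/well; plates sat 48 hrs at 37 deg C without oxygen before ATP luminescence reagent was added and read after 15-30 min at room temperature.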
# Active calls of the source: *; ? = inconclusive; / = no result given; [ ] = dose if it differs, or a comment. An excerpt weighted towards active compounds, which were near 4.3% of everything screened. Unless noted, calls follow the shape of the dose curve; as a rule, active = well fitted activation curve with a large enough effect; inconclusive = small, poorly fitted or top-dose-only effect; inactive = no such curve, though single readings can be large or run the other way.
SMILES,SW480 rerep,uPA generation,MCF10A rereplic,Giardia kill
COc1ccc(Nc2oc(-c3ccco3)nc2S(=O)(=O)c2ccc(F)cc2)cc1,?,2%,15µM*,29
Cc1cc(NC(=O)c2ccccc2NS(=O)(=O)c2c(C)c(C)cc(C)c2C)no1,9.2µM*,8%,12µM*,9
CS(=O)(=O)c1cccc(-c2nnc(NC(=O)c3ccc(S(=O)(=O)N4CCCC4)cc3)o2)c1,0%,4%,18%,-6
Cc1nc2ccccn2c1C(=O)N/N=C/c1ccc([N+](=O)[O-])o1,?,?,?,-86*
COc1ccc(C(=O)CSc2nnc(-c3ccco3)c(-c3ccco3)n2)cc1,6.5µM*,-16%,4%,-5
CCc1ccc2ncc(S(=O)(=O)c3ccc(C)c(C)c3)c(N3CCCC3)c2c1,15%,-13%,23µM*,2
Cc1cc(NC(=O)CSc2c(C)[nH]c3ccccc23)no1,-3%,0%,15%,13
COC(=O)c1cc2occc2n1Cc1ccc(Cl)cc1,?,/,16µM*,0
CCCN1C(=O)c2ccccc2NC1c1cc(OC)c(OC)c(OC)c1 (centres undefined),1%,0%,4%,1
O=C(CN1CCC(C(=O)c2ccc3c(c2)OCCO3)CC1)Nc1ccccc1C(F)(F)F,4%,6%,16µM*,-9
COc1ccc(NS(=O)(=O)c2ccc(OCC(=O)N3CCOCC3)cc2)cc1Cl,0%,-6%,-6%,18
CC(C)c1ccc2c(c1)C1(NN=C(c3ccccc3)S1)C(=O)N2 (centres undefined),8.2µM*,-9%,1.3µM*,-8
CCc1ccc2nc(SCC(=O)N3CC(=O)Nc4ccccc43)c(C#N)cc2c1,?,-13%,8.2µM*,-13
COc1ccc(/C=C2\N=C(c3ccccc3Cl)NC2=O)cc1,10µM*,?,13µM*,-7
CCN(CC)c1nc(C#N)nc(N2CCOCC2)n1,/,/,/,2
CS(=O)(=O)c1nc(-c2ccc(F)cc2)cc(C(F)(F)F)n1,?,-5%,3.7µM*,-14
Cc1ccc(S(=O)(=O)N2CCN(c3nc(-c4cncn4C)nc4ccccc34)CC2)cc1,/,/,/,-12
CCOc1ncccc1C(=O)OCc1ccc(C(=O)OC)cc1,7.3µM*,-12%,3%,-12
O=C(CCN1CCN(c2ccccc2)CC1)N/N=C/c1ccccc1OC(F)F,3.3µM*,-1%,10%,14
O=C(Nc1nc2ccccc2s1)c1ccc([N+](=O)[O-])o1,16µM*,-5%,21µM*,-100*
O=C(N/N=C/c1ccc([N+](=O)[O-])o1)c1cc2c(ccc3ccccc32)o1,?,?,2.6µM*,?
CC(=O)Oc1ccc(C2C3=C(CC(C)(C)CC3=O)Nc3cc4c(cc32)OCCO4)cc1 (centres undefined),2%,8%,-4%,-5
CCCc1cc(C(=O)N/N=C/c2ccc(CC)s2)c2ccccc2n1,21µM*,-4%,7.3µM*,7
Fc1ccc(-c2csc3ncnc(N4CCc5ccccc5C4)c23)cc1,17%,2%,10µM*,7
CCCCC(=O)NC(c1cccs1)c1cc(Cl)c2cccnc2c1O (centres undefined),24%,?,23%,10
SMILES,SW480 rerep,uPA generation,MCF10A rereplic,Giardia kill
c1ccc(-c2nnnn2-c2ccccc2)cc1,?,6%,4%,-18
Cc1[nH]n(S(=O)(=O)Cc2ccccc2)c(=O)c1N=Nc1ccccc1Cl,-4%,3%,2%,-89*
O=C1/C(=C\c2cccs2)CCC/C1=C/c1cccs1,11%,/,4%,/
O=C(Nc1ccc(N2CCN(C(=O)c3cccs3)CC2)cc1)c1ccccc1F,?,-4%,?,-17
CC(Oc1ccc(Cl)cc1Cl)c1nc(-c2ccc(NC(=O)c3ccncc3)cc2)no1 (centres undefined),?,/,23µM*,11
CCOC(=O)c1ccccc1NC(=O)COC(=O)C(CC(C)C)NC(N)=O (centres undefined),1%,-12%,0.92µM*,-10
Fc1ccc(-c2nc3ccccn3c2NCc2ccc3c(c2)OCO3)cc1,?,0%,11µM*,-16
NC(=O)n1c(O)c(C(=O)c2cccs2)c2cc(Cl)ccc21,2%,/,?,/
COc1ccc(C2CC(c3cccc(Cl)c3)=NN2c2ccc(S(N)(=O)=O)cc2)cc1 (centres undefined),2.1µM*,?,1.3µM*,-5
COc1ccc(OC)c(C=NNC(=O)c2ccc(NS(=O)(=O)c3cccs3)cc2)c1,10%,-2%,5%,-3
Nn1c(-c2cccc(O)c2)nnc1-c1cccc(O)c1,-5%,1%,-2%,7
CC1=CC(C)(C)Nc2ccc(Cc3ccc4c(c3)C(C)=CC(C)(C)N4)cc21,1%,?,29µM*,13
COc1cc(O)c2c(=O)cc(-c3ccccc3)oc2c1,21%,-15%,?,-8
CCOC(=O)N1CCN(C(=O)C(NC(=O)c2ccc(C(C)(C)C)cc2)C(C)C)CC1 (centres undefined),?,1%,29%,1
CCOC(=O)C1=CC[C@H]2c3c(c4ccccc4n3C)C[C@H]1N2C,2%,-3%,25%,-7
O=C1CC(c2ccc3c(c2)OCCO3)Oc2ccccc21 (centres undefined),?,12%,?,-13
Cc1ccccc1NS(=O)(=O)c1cc(C(=O)Nc2cccc(N(C)S(C)(=O)=O)c2)ccc1C,8%,-7%,15µM*,2
C=C1CC[C@H](O)C/C1=C/C=C1\CCC[C@]2(C)[C@@H]([C@H](C)CCCC(C)(C)O)CC[C@@H]12,9%,/,11µM*,/
CCOC(=O)c1[nH]c2ccccc2c1N=CN(C)C,-1%[9.22 µM],-6%,-1%,2
COc1ccc(C(=O)NCCc2nc3cc([N+](=O)[O-])ccc3n2C)cc1,?,-23%,5%,1
Nc1c(N(CCC2=CCCCC2)C(=O)CCCOc2ccccc2)c(=O)[nH]c(=O)n1Cc1ccccc1,3%,-3%,16%,11
COC(=O)Nc1nc2ccc(C(=O)c3cccs3)cc2[nH]1,0.24µM*,-91%,0.21µM*,?
O=C(NC(=S)Nc1ccc(CN2CCCCC2)cc1)c1cccc(OCc2ccccc2)c1,3%,-6%,23µM*,19
Cc1cc(F)ccc1S(=O)(=O)Nc1ccc(C(=O)N2CCCCCC2)cc1,-14%,7%,?,0
O=C(COC(=O)CCS(=O)(=O)c1ccc(Cl)cc1)NCCc1ccccc1,-13%,0%,1%,-18
COc1ccc(C(=O)NCC(c2ccco2)N(C)C)cc1S(=O)(=O)NCc1ccc(Cl)cc1 (centres undefined),0%,0%,4%,-11
COC(=O)C1=C(C)NC2=C(C(=O)CCC2)C1c1cn(Cc2ccc(Cl)cc2Cl)nc1-c1ccccc1 (centres undefined),?,-9%,?,-10
